Rab2 wt GTP – changes GTP binding to wildtype dog Rab2A, up or down | GST-Rab2 wt beads, Bodipy-GTP binding, flow cytometry | GTP binding activity, % at 10 µM | 190,000 tested, 0.19% active | AID 760;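 active = GTP binding activity at least 20 points away from 100%, either lowered or raised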
Cdc42 wt GTP – modulators (inhibitors or activators) of GTP binding to human Cdc42 wildtype | P60953 | GST-Cdc42 beads, Bodipy-GTP binding, flow cytometry; actives lie on both sides | percent activity (GTP binding), % at 10 µM | 190,000 tested, 0.2% active;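 active = percent activity GTP binding at least 20 points away from the 100% baseline, either down as inhibitor or up as activator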;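 also: median bead fluorescence of bound Bodipy-FL-GTP at 100 nM; below 100% means less GTP binding so inhibitor and above means activator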
Target sequence (P60953 whole entry, looked up): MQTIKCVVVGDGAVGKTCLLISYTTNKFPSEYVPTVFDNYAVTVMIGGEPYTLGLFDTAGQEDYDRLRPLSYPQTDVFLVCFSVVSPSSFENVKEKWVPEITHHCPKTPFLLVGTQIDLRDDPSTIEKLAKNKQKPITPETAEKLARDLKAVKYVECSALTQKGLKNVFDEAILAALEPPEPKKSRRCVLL
Rab7 wt GTP bind – alters GTP binding to wildtype dog Rab7; GST-Rab7 beads, fluorescent GTP binding, flow cytometry; actives lie on both sides; untreated = 100%, excess cold GTP = 0%; GTP binding activity (percent of control), % at 10 µM; 190,000 tested, 0.055% active; AID 758;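 active = fluorescent GTP binding to Rab7 beads changed by at least 20 points from the 100% baseline, either direction, mostly lower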;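 also: median green fluorescence of bound Bodipy-FL-GTP per Rab7 bead population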
HRas wt GTP – modulators of GTP binding to human HRas wildtype; P01112; GST-Ras wt beads, Bodipy-FL-GTP binding, flow cytometry; actives lie on both sides; GTP binding activity, % at 10 µM; 190,000 tested, 0.14% active;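 active = GTP binding activity at least 20% away from the 100% baseline, either lowered as inhibitor or raised as activator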
Target sequence (P01112 whole entry, looked up): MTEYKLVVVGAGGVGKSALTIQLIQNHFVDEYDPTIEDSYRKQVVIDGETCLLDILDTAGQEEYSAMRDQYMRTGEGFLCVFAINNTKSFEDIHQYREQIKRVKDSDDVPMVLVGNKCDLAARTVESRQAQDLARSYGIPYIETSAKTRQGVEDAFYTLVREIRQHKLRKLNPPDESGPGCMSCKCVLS
Rac1 wt GTP bind – human Rac1 wildtype GTP binding, inhibitors and activators; AID 757; 190,000 tested, 0.27% active; GTP binding activity (% of control), % at 10 µM; P63000; GST-Rac1 beads, fluorescent GTP binding, flow cytometry; actives lie on both sides; 0 = cold GTP competed, 100 = untreated;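 active = GTP binding activity at least 20 points away from the 100% control level, either lower or higher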
Rac1 act GTP bind – alters GTP binding to activated mutant human Rac1; P63000; GST-Rac1 activated beads, fluorescent GTP binding, flow cytometry; actives lie on both sides; 100% means binding = to untreated wells; percent activity (GTP binding), % at 10 µM; 190,000 tested, 0.11% active; AID 764;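 active = GTP binding at least 20 percentage points away from the 100% baseline, in either direction, so actives lie on both sides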
A number is an active result; i = inactive; [ ] = dose if it differs, or a comment. Hits are enriched below; roughly 0.4% of the tested compounds scored in any of these assays.

SMILES	Rab2 wt GTP	Cdc42 wt GTP	Rab7 wt GTP bind	HRas wt GTP	Rac1 wt GTP bind	Rac1 act GTP bind
CCCCC(=O)Nc1sc2c(c1C#N)CC(C)(C)OC2	i	i	i	i	i	i
CCn1cc(C(=O)OCC(=O)c2cc(C)n(-c3cccc(C(F)(F)F)c3)c2C)c(=O)c2ccc(C)nc21	72	79	i	i	70	74
Cn1cnc([N+](=O)[O-])c1Oc1ccc2ccccc2c1	i	i	i	i	i	i
Cc1cc(C(=O)CCl)c(C)n1-c1c(C)n(C)n(-c2ccccc2)c1=O	i	i	i	i	i	i
CCOC(=O)c1nc(Nc2ccc(C(C)=O)cc2)c2ccccc2n1	i	i	i	i	78.0	i
CC(C)n1c(O)c(N=Nc2ccc(Cl)nn2)c2ccccc21	129[activator]	i	i	121[activator]	i	i
CCOC(=O)c1nn(-c2ccccc2)c(=O)cc1SC(C)C	63.0	i	i	i	i	i
Cc1cccc(NC2=CC(=O)CC(C)(C)C2)c1C	i	i	i	i	i	i
COc1ccccc1Nc1nc(-c2c(C)nc3ncccn23)cs1	62	66	i	62	63	79
NC(=S)N=Nc1c(O)[nH]c2cc(F)c(F)cc12	78.0	i	i	i	i	i
Clc1ccc(-c2ccc(/C=N/Nc3nncc(-c4ccccc4)n3)o2)cc1	i	i	i	i	i	i
CCOC(=O)c1ccc(Nc2nc(C(=O)OCC)nc3ccccc23)cc1	73	69	i	73	i	i
CCCN=Cc1ccc(O)cc1	i	i	i	i	i	i
Cn1c(NCc2ccccc2)nc2c1c(=O)n(Cc1ccc(Br)cc1)c(=O)n2C	i	i	i	i	i	i
COc1ccc(C2=Nn3c(nnc3-c3ccccc3)SC2)cc1OC	i	i	i	i	78	i
CC(C)Sc1nc(-c2ccccc2)cc(=O)[nH]1	i	i	i	i	128[activator]	i
Cn1c(-c2cnn(-c3ccccc3)c2-n2cccc2)n[nH]c1=S	i	i	i	i	i	i
COc1ccc2c3c(cccc13)C(=O)N(O)C2=O	i	i	i	i	79	i
CSc1nnc(C)c(/C=C/Nc2ccc(F)cc2)n1	i	i	i	i	i	i
O=C(O)c1cccnc1SCc1ccccc1Cl	i	122[activator]	i	i	131[activator]	121[activator]
COc1ccc(S(=O)(=O)N2CCCCC2)cc1NC(=O)c1ccc([N+](=O)[O-])o1	i	i	i	i	74.0	i
CCN(CC)C(=S)SCC(=O)Nc1nc(=O)c2ccccc2s1	i	i	i	i	i	i
O=C(COC(=O)/C=C/c1ccc(Cl)cc1)Nc1ccc2c(c1)OCCO2	76	i	i	i	79	78
COC(=O)C1=C(C)NC(=O)/C1=C\c1cc(C)n(-c2ccccc2C)c1C	i	i	i	i	i	i
CCOc1cccc(Nc2cc3n(c(=O)n2)CCc2cc(OC)c(OC)cc2-3)c1	i	i	i	i	78	i
SMILES	Rab2 wt GTP	Cdc42 wt GTP	Rab7 wt GTP bind	HRas wt GTP	Rac1 wt GTP bind	Rac1 act GTP bind
Cc1ccc(-n2nnnc2CN2CCCCC2)cc1	i	i	i	i	i	i
CCOc1cc(/C=N/NC(=O)c2cc(-c3cccnc3)nc3ccccc23)ccc1O	i	i	i	i	78	i
CC(C)Cc1nc2oc3c(Cl)ncnc3c2c2c1CCC2	i	i	i	i	i	i
CCNC(=S)N=Nc1c(O)[nH]c2ccc([N+](=O)[O-])cc12	65	65	i	67	58	i
COc1ccccc1N1C(=O)c2cccc3c(C(=O)O)ccc(c23)C1=O	i	i	i	i	i	i
Nc1ccc2nc[nH]c2c1	i	i	i	i	i	i
